Active and inactive are the calls of the source. How the calls were made is not given here.
These molecules were tested against Pantothenate synthetase (Mycobacterium tuberculosis (strain ATCC 25618 / H37Rv)) (UniProt P9WIL5) (assay: Recombinant Mtb pantothenate synthetase (PanC) inhibitors, coupled enzyme, confirmatory (AID 375;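 further: 0% = full reaction with vehicle and 100% = no enzyme background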)). Conditions: coupled enzyme assay; at 10 µM, active compounds read high.
Pantothenate synthetase (Mycobacterium tuberculosis (strain ATCC 25618 / H37Rv)), sequence (P9WIL5 whole entry, looked up): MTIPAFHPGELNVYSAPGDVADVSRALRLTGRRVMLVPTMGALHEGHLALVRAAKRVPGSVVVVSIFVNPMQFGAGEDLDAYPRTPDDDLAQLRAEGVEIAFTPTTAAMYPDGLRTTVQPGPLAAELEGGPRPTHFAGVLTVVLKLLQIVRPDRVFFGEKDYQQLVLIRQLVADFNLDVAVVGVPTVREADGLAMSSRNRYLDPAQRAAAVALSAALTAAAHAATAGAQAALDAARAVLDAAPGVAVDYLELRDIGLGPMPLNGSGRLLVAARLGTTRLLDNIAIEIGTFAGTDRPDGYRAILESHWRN
`Nn1c(SCc2csc(-c3ccccc3)n2)nnc1-c1cccs1` was tested, and the inhibition was 0% (inactive).
With `CCC(=O)Nc1c2c(nn1-c1ccccc1C)CSC2` the inhibition was 6% (inactive).
With `Cc1nc(NS(=O)(=O)c2ccccc2)sc1NC(=O)OC(C)C` the inhibition was 0% (inactive).
In the case of `CCOC(=O)Nc1ccc(OC)cc1S(=O)(=O)N1CCCCC1`, the inhibition is reported as 0% (inactive).
With `CC1(C)Cc2nc3oc4c(N(CCO)Cc5ccccc5)ncnc4c3cc2CO1` the inhibition was 0% (inactive).
`COc1cccc(-c2nc(CS(=O)(=O)CC(=O)N3CCc4ccccc4C3)c(C)o2)c1` was tested, and the inhibition was 4% (inactive).
In the case of `COC(=O)C1=C(C)Nc2ncnn2C1c1ccco1` (stereo not given), the inhibition is reported as 0% (inactive).
For `COC(=O)c1ccccc1NC(=O)CSc1nnc(-c2ccncc2)o1`, the inhibition was 0% (inactive).
With `CCn1cc(C(C)NC(=O)COc2ccc(Cl)cc2C)c(C)n1` (stereo not given) the inhibition was 0% (inactive).
For `CCOC(=O)C1CCCN(C(=O)c2sc3nc(-c4ccccc4)cn3c2C)C1` (stereo not given), the inhibition was 0% (inactive).
`Cc1cc(NC(=O)CSc2nc3c(c(-c4cccnc4)c2C#N)CCC3)no1` was tested, and the inhibition was 0% (inactive).
`CC(C)(C)OC(=O)NC(CCNC=C1C(=O)OC(C)(C)OC1=O)C(=O)O` (stereo not given) was tested, and the inhibition was 4% (inactive).
With `Cc1cccc(OCCCc2c(C)n[nH]c2C)c1` the inhibition was 0% (inactive).
`NC(=O)c1ccsc1NC(=O)COC(=O)Cc1ccsc1` was tested, and the inhibition was 3% (inactive).
In the case of `Cc1ccc(NC(=O)Cn2cccc2)cc1Cl`, the inhibition is reported as 0% (inactive).
`CC1CCN(CCCNC(=O)c2coc3nc4ccccc4nc23)CC1` was tested, and the inhibition was 1% (inactive).
With `CCOC(=O)CNC(=O)CSc1nc(N)cc(N)n1` the inhibition was 1% (inactive).
In the case of `CCCCCCn1c(CN2CCN(Cc3ccccc3)CC2)nc2c1c(=O)n(C)c(=O)n2C`, the inhibition is reported as 10% (inactive).
In the case of `Cc1cc(C)cc(Nc2ncc3c(n2)CC(c2ccco2)CC3=O)c1` (stereo not given), the inhibition is reported as 3% (inactive).
In the case of `Cc1ccc(-c2noc(COc3ccccc3C)n2)cc1`, the inhibition is reported as 0% (inactive).
For `Cn1c(SCC(=O)N2CCOCC2)nnc1-c1cnccn1`, the inhibition was 0% (inactive).
`Cc1cc(C(=O)Nc2sc3c(c2C#N)CCCCC3)cs1` was tested, and the inhibition was 0% (inactive).
In the case of `CCCC(=O)Nc1cccc(NC(=O)CN2CCN(c3ccccc3OC)CC2)c1`, the inhibition is reported as 0% (inactive).
With `Cc1cc(C)n(C2=NS(=O)(=O)c3ccccc32)n1` the inhibition was 1% (inactive).
With `CC(C)OC(=O)CSc1nnc(Cc2ccccc2)n1Cc1ccco1` the inhibition was 8% (inactive).
With `Cn1c(SCc2c(F)cccc2Cl)nnc1-c1cccs1` the inhibition was 0% (inactive).
For `Cc1cc(NC(=O)c2ccc(Cl)cc2)no1`, the inhibition was 0% (inactive).
In the case of `COc1ccc(-n2c(SCc3ccc(C#N)cc3)nnc2-c2ccccn2)cc1`, the inhibition is reported as 0% (inactive).
For `CC(=O)Nc1c(Cl)n(C(C)=O)c2ccccc12`, the inhibition was 7% (inactive).
In the case of `COc1ccc(-c2nc(CSCC(=O)NCc3ccc4c(c3)OCO4)c(C)o2)cc1OC`, the inhibition is reported as 0% (inactive).
`COc1ccccc1OCC(=O)Nc1ccc(S(=O)(=O)Nc2nc(C)cc(C)n2)cc1` was tested, and the inhibition was 1% (inactive).
With `O=C(NCc1ccccn1)C(C(=O)c1ccc(F)cc1)n1ccccc1=O` (stereo not given) the inhibition was 5% (inactive).
`COC(=O)C1C2C=CC3(CN(CC4CCCO4)C(=O)C13)O2` (stereo not given) was tested, and the inhibition was 0% (inactive).
`CCC(=O)Nc1cc2nn(-c3ccccc3)nc2cc1Cl` was tested, and the inhibition was 0% (inactive).
For `COCCCN1C(=O)C(=O)/C(=C(/O)c2ccc(OC)cc2)C1c1ccc(O)c(OC)c1` (stereo not given), the inhibition was 0% (inactive).
In the case of `O=C(C1CCN(c2nnnn2-c2ccccc2)CC1)N1CCN(c2ccccc2)CC1`, the inhibition is reported as 0% (inactive).
In the case of `CC1=C(C(=O)OC(C)C)C(c2cccc(F)c2)n2ncnc2N1` (stereo not given), the inhibition is reported as 2% (inactive).
In the case of `CCOc1cc(-c2nc(-c3ccc(C)nc3OCC)no2)cc(OCC)c1OCC`, the inhibition is reported as 0% (inactive).
With `Cc1sc2ncnc(Oc3ccc(-n4ccnc4)cc3)c2c1C` the inhibition was 4% (inactive).
In the case of `Cc1nc2sc(C(c3cccc(F)c3)N3CCCCC3)c(O)n2n1` (stereo not given), the inhibition is reported as 0% (inactive).

Source: PubChem BioAssay
